# According to the antibiotic and cytotoxicity screens of Wong et al. (2023):
# Among all 39,000 compounds or so, about 1,500 (3.8%) were called active. This excerpt belongs to a sample that is enriched for actives.
# System: HSkMC (human skeletal muscle cells)
# Test: cytotoxicity call (relative viability < 0.9)
# Details: 10 µM
row,SMILES,cytotoxicity call
1,C#CCN([C@H](/C=C/C1CC1)[C@@H](O)Cc1ccccc1)[C@@H](Cc1ccc(-n2cc(CCC(=O)NO)nn2)cc1)C(=O)OC,inactive
2,C[C@@H]1CCCCO[C@H](CN(C)C(=O)CCC(F)(F)F)[C@@H](C)CN([C@H](C)CO)C(=O)c2cc(NC(=O)c3ccccc3)ccc2O1,inactive
3,COc1ccc(S(=O)(=O)N(C)C[C@H]2OCCCC[C@H](C)Oc3ccc(NC(=O)C4CCCCC4)cc3C(=O)N([C@H](C)CO)C[C@@H]2C)cc1,inactive
4,COc1ccc(CN(C)C[C@H]2Oc3ccc(NC(=O)Nc4cccc5ccccc45)cc3CC(=O)N([C@H](C)CO)C[C@H]2C)cc1,active
5,C[C@@H]1CN([C@@H](C)CO)C(=O)c2cc(NC(=O)Cc3cn(C)c4ccccc34)ccc2O[C@@H]1CN(C)S(C)(=O)=O,inactive
6,COc1ccc(NC(=O)N(C)C[C@@H]2Oc3ccc(NC(=O)CCCCCC(=O)Nc4ccccc4N)cc3C(=O)N([C@H](C)CO)C[C@@H]2C)cc1,inactive
7,C[C@@H]1CN([C@H](C)CO)C(=O)c2cc(NC(=O)Nc3ccc(C(F)(F)F)cc3)ccc2O[C@@H]1CN(C)Cc1ccc2c(c1)OCO2,inactive
8,C[C@@H]1CN([C@@H](C)CO)C(=O)c2cc(-c3cccnc3)cnc2O[C@@H]1CN(C)Cc1ccc(-c2ccccc2)cc1,inactive
9,C[C@@H]1CN([C@H](C)CO)C(=O)c2cccc(NC(=O)Nc3ccc(F)cc3)c2O[C@@H]1CN(C)C(=O)Nc1ccc(C(F)(F)F)cc1,inactive
10,COc1ccc(NC(=O)Nc2cccc3c2O[C@H](CN(C)Cc2ccc(Cl)c(Cl)c2)[C@@H](C)CN([C@@H](C)CO)C3=O)cc1,active
11,Cc1cc(C(=O)Nc2cccc3c2O[C@H](CN(C)C(=O)Nc2c(C)noc2C)[C@H](C)CN([C@@H](C)CO)C3=O)n(C)n1,inactive
12,C=CCC[C@@H](Cc1ccc(F)cc1)C(=O)OC[C@@H]1CCCN1C(=O)[C@@H](CC=C)CC(=O)N(CCO)Cc1ccccc1,inactive
13,COc1ccc(CN(C)C[C@@H]2OCCCC[C@@H](C)Oc3ccc(NC(=O)Nc4ccc(C(F)(F)F)cc4)cc3C(=O)N([C@H](C)CO)C[C@H]2C)cc1,active
14,C[C@@H]1CN([C@H](C)CO)C(=O)c2cc(NS(=O)(=O)c3ccc(F)cc3)ccc2O[C@H]1CN(C)Cc1ccc(-c2ccccc2)cc1,inactive
15,C[C@H](CO)N1C[C@H](C)[C@@H](CN(C)S(=O)(=O)c2ccccc2)Oc2ccc(NS(=O)(=O)c3ccc(F)cc3)cc2CC1=O,inactive
16,C[C@H](NC(=O)[C@@H](Cc1ccc2ccccc2c1)NC(=O)[C@@H](C)N)C(=O)N[C@@H](Cc1c[nH]c2ccccc12)C(=O)N[C@H](Cc1ccccc1)C(=O)N[C@@H](CCCCN)C(N)=O,inactive
17,O=C(CN1C(=O)c2cccc3cccc(c23)C1=O)N1CCN(CCN2C(=O)[C@@H]3[C@@H](C2=O)[C@@H]2C=C[C@@H]3C2)CC1,inactive
18,COC[C@H](NC(=O)c1cnc(C)s1)C(=O)N[C@@H](COC)C(=O)N[C@@H](Cc1ccccc1)C(=O)[C@@]1(C)CO1,active
19,CC(=O)N1CCc2nc(C(N)=O)sc2CC1,inactive
